Rows were chosen to be rich in hits. Some 11% of all compounds tested hit in one or more screens of this group.
IL1B secr inh: inhibitors of inflammasome signaling (IL-1 beta secretion); THP-1 LPS/ATP IL-1B secretion, AlphaLISA, 16 h; active compounds read low; activity change, % at 57.5 µM; actives 4.7% (n = 360,000); AID 743279; in the data active means activity change below about -50%; inconclusive means mostly about -30% to -49%
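THP-1 cells pretreated 1 hr with compounds (up to 57.5 uM final), then stimulated with LPS (250 ng/mL final) plus ATP (1.25 mM final); secreted IL-1B measured by AlphaLISA after 16 hr, decreased signal indicating inhibition.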
MCF10A rereplic: induces DNA re-replication in MCF 10a normal breast cells. Potency, µM (doses to about 46.1 µM), actives largely listed as activators. AID 624296. MCF 10A DNA re-replication, Hoechst nuclear intensity, 48 h. actives 2.9% (n = 350,000); further: nearly all actives have a fitted effect of over 50% in size
VP16 counter: counter-screen for ROR gamma inhibitors: Gal4-VP16 reporter | Drosophila S2 Gal4-VP16 UAS-luciferase, luminescence, 20 h | Potency, µM (titrated, usually from 53.6 µM), hits mostly inhibitors | actives 3.5% (n = 310,000) | AID 2546;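 further: Gal4-VP16 expression switched on by copper sulfate through the metallothionein promoter; nearly all actives have a fitted effect of over 50% in size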
RORg inh: inhibitors of mouse ROR gamma transcriptional activity; Potency, µM (doses to about 53.6 µM), hits mostly inhibitors; Drosophila S2 Gal4-RORgamma UAS-luciferase reporter, 20 h; actives 5.4% (n = 310,000); P51450; further: nearly all actives have a fitted effect of over 60% in size
Target sequence (P51450 whole entry, looked up, the tested form may be a part): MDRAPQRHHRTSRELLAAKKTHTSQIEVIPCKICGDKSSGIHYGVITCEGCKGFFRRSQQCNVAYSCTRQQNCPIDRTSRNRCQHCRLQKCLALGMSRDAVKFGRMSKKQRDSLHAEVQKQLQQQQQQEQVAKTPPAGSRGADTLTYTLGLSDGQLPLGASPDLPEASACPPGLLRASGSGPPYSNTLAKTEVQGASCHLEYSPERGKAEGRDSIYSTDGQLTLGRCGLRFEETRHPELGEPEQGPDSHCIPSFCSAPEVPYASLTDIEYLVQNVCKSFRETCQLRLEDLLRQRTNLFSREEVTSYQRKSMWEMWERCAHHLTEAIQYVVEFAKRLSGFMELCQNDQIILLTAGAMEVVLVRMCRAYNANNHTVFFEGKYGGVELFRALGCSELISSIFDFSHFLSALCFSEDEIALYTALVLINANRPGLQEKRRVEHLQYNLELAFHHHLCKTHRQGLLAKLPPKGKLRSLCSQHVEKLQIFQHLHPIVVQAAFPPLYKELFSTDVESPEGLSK
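Stably transfected Drosophila Schneider cells are the test system, with ROR gamma fused to Gal4 and luciferase under UAS control; luminescence is read after 20 hr of 700 uM copper sulfate induction at ambient temperature.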
SW480 rerep: DNA re-replication induction in SW480 cells | actives 1.8% (n = 340,000) | SW480 DNA re-replication, Hoechst DNA content imaging, 48 h | Potency, µM (highest dose often 46.1 µM), usual class: activators; further: nearly all actives have a fitted effect of over 55% in size
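Treated cells incubate 48 hr (37 C, 5% CO2), are stained 40 min with Hoechst, and nuclear fluorescence is enumerated; a rise in nuclei with high DNA signal marks re-replication.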
Large screens that a line does not name were inactive. Unless noted, the call rests on the fitted dose curve; in most records, active means well fitted curve in the direction sought with a large enough effect; inconclusive means small, poorly fitted or top-dose-only effect, or another doubt; inactive means no such curve, though single readings can be large; an effect the other way counts as inactive or inconclusive.

CCCCC[C@H](O)/C=C/C=C\C=C\[C@@H](O)C/C=C\CCCC(=O)O	none (no result: IL1B secr inh, MCF10A rereplic, SW480 rerep)
CCOC(=O)C1(CCOc2ccccc2)CCN(Cc2nccn2CC)CC1	MCF10A rereplic inconclusive, VP16 counter inconclusive, RORg inh 5.01µM
Cc1nc(NC(=O)/C=C/c2ccccc2)sc1C(=O)Nc1ccccc1	MCF10A rereplic 21µM, SW480 rerep inconclusive
COc1cc(C2Oc3cc(C4Oc5cc(O)cc(O)c5C(=O)C4O)ccc3OC2CO)ccc1O (configuration not stated)	MCF10A rereplic 25.9µM
CCc1ccc(-c2nc(CS(=O)CC(=O)NC3CC3)c(C)o2)cc1 (configuration not stated)	none
COc1cccc(C(=O)Nc2cccc(NC(=O)c3ccccc3Cl)c2)c1	IL1B secr inh inconclusive, RORg inh inconclusive
O=C1CC(Sc2nnc(-c3ccccc3)o2)C(=O)N1c1ccccc1 (configuration not stated)	MCF10A rereplic 5.8µM, VP16 counter 4µM, RORg inh 1.3µM, SW480 rerep 7.3µM
COc1ccc(NC2=NCCC2)cc1	MCF10A rereplic inconclusive
OCCNc1ncnc2c1ncn2[C@H]1CN(Cc2ccncc2)C[C@@H](CO)O1	IL1B secr inh -89.2 (no result: MCF10A rereplic, VP16 counter, RORg inh, SW480 rerep)
COc1ccc(NC(=S)N2CCN(c3ccc4c(c3)C3CCN(C(=O)OCc5ccccc5)C4C3)CC2)c(OC)c1 (configuration not stated)	none (no result: MCF10A rereplic, VP16 counter, RORg inh, SW480 rerep)
Cc1ccc(C(=O)c2cc([N+](=O)[O-])ccc2N2CCOCC2)c(C)c1	MCF10A rereplic 0.92µM, SW480 rerep 0.13µM
COC(=O)Cc1[nH]nc2c1C(C1C=CCCC1)C(C#N)=C(N)O2 (configuration not stated)	IL1B secr inh -62
Cc1cccc(NC(=O)CSCC(=O)Nc2cccc3ncccc23)c1	none (no result: VP16 counter, RORg inh)
O=C1C=C(NCCN2CCOCC2)C(=O)c2cnccc21	MCF10A rereplic inconclusive, VP16 counter inconclusive, RORg inh 10µM, SW480 rerep 10µM (no result: IL1B secr inh)
Cc1cc(C)cc(CC(=O)N2CCC2(C)C(=O)NS(=O)(=O)Cc2ccccc2)c1 (configuration not stated)	none (no result: MCF10A rereplic, VP16 counter, RORg inh, SW480 rerep)
CC(C)(C)OC(=O)C[C@H]1C/C=C\C[C@@H](CC(=O)NCCO)C(=O)NCCOC1=O	none (no result: VP16 counter, RORg inh)
CCOc1cc(CNCc2ccncc2)cc(Br)c1OCc1ccc(F)cc1	IL1B secr inh -84.1, MCF10A rereplic inconclusive, RORg inh inconclusive
COc1ccc(C(=O)NC(=S)Nc2cccc(S(=O)(=O)N3CCOCC3)c2)cc1	MCF10A rereplic 16µM, RORg inh 22µM, SW480 rerep inconclusive
N#CC(C#N)=C1SC(=Nc2ccccc2)C(=Nc2ccccc2)N1c1ccccc1	MCF10A rereplic 3.26µM, SW480 rerep inconclusive (no result: VP16 counter, RORg inh)
COc1ccc2cc3cc(C(=O)NCc4ccco4)oc3nc2c1	MCF10A rereplic inconclusive
CCN(c1ccccc1)S(=O)(=O)c1ccc(Cl)c(NC(=O)CNC(C)c2ccccc2)c1 (configuration not stated)	none (no result: VP16 counter, RORg inh)
Fc1ccc2[nH]c3c(Cl)ncnc3c2c1	IL1B secr inh -96, MCF10A rereplic inconclusive, SW480 rerep inconclusive
C/C(=N\NC(=S)NCc1ccccc1)c1cccc(Br)c1	RORg inh inconclusive
C/C(=N\Nc1ncc(Cl)cc1Cl)c1ccc(OC(F)F)cc1	IL1B secr inh inconclusive, VP16 counter inconclusive, RORg inh 11.2µM
O=C(Nc1ccccn1)c1ccc(Br)s1	IL1B secr inh -64
Cc1ccc(C)c(OCC(=O)O/N=C(\N)c2cccnc2)c1	none
CCCCn1c(C)cc2c(c1=O)C1O[C@](CCCC)(Cc3cc(C#N)ccc31)O2	none (no result: IL1B secr inh, MCF10A rereplic, SW480 rerep)
C=CCNc1nc(-c2sc(NC(C)=O)nc2C)cs1	IL1B secr inh -57.6, MCF10A rereplic inconclusive, RORg inh inconclusive
Cc1ccc(Nc2nc(-c3sc(C)nc3C)cs2)cc1	MCF10A rereplic inconclusive, RORg inh inconclusive, SW480 rerep 2.06µM
O=C(N/N=C/c1cc(Br)c(O)c(Br)c1)c1cc2c(ccc3ccccc32)o1	MCF10A rereplic 8.2µM, VP16 counter inconclusive, RORg inh inconclusive, SW480 rerep inconclusive
CCOC(=O)C1(C)CCCN1C(=O)c1cccc2ccccc12 (configuration not stated)	none (no result: MCF10A rereplic, VP16 counter, RORg inh, SW480 rerep)
CC1(C)C2CC=C(/C=N/NC(=O)c3ccc(O)cc3)C1C2 (configuration not stated)	IL1B secr inh -54
CC(=O)Nc1ccc(-c2ccnc3c2CC(C)(C(=O)Nc2ccc(C(C)C)cc2)O3)cc1 (configuration not stated)	IL1B secr inh -84 (no result: MCF10A rereplic, VP16 counter, RORg inh, SW480 rerep)
COc1ccc(NS(=O)(=O)c2cc(Br)cc3c2N(C(C)=O)CC3)cc1	MCF10A rereplic 18µM, SW480 rerep 6.5µM
c1ccc(-c2cn3c(n2)-c2ccccc2C3)cc1	VP16 counter inconclusive, RORg inh 10µM
COc1ccc(-n2c(N)c(C(=O)NCc3ccco3)c3nc4ccccc4nc32)c(OC)c1	MCF10A rereplic 7.1µM, SW480 rerep 2.1µM
CCCC(=O)N1CCCC1(C)C(=O)Nc1ccc(OC(F)F)cc1 (configuration not stated)	none (no result: MCF10A rereplic, VP16 counter, RORg inh, SW480 rerep)
COc1ccc(N(CC(=O)Nc2cccc(C)c2)S(=O)(=O)c2c(C)noc2C)cc1	none
COc1ccc(OC)c(C(=O)c2ccccc2)c1	RORg inh inconclusive
O=C(NCc1nc2ccccc2[nH]1)c1c(F)c(F)c(F)c(F)c1F	IL1B secr inh -78
CCCN(C(=O)c1c(-c2ccccc2)noc1C)c1c(N)n(Cc2ccccc2)c(=O)[nH]c1=O	MCF10A rereplic inconclusive (no result: VP16 counter, RORg inh)
N#Cc1ccccc1OCC(=O)Nc1ccc(S(=O)(=O)N2CCOCC2)cc1	none (no result: VP16 counter, RORg inh)
CCOC(=O)C1=C(C)N(C)C(=O)NC1c1cccc2ccccc12 (configuration not stated)	none
O=C(NCC(c1ccc(F)cc1)N1CCOCC1)c1ccco1 (configuration not stated)	none (no result: VP16 counter, RORg inh)
CC(=O)N1CCN(C(=O)c2ccc(-n3c(C)ccc3C)cc2)CC1	IL1B secr inh -66, SW480 rerep inconclusive
O=C(COc1ccc(Br)cc1CNC1CCCCC1)NCCc1ccccc1	IL1B secr inh -97.4, SW480 rerep inconclusive
CCCn1cnc2c(SCc3ccc(Cl)cc3)nc(N)nc21	IL1B secr inh -63.3, MCF10A rereplic inconclusive (no result: VP16 counter, RORg inh)
O=C(N/N=C/c1ccc(Cl)cc1Cl)c1ccc2nc[nH]c2c1	none
CO/N=C(/C(=O)NC1C(=O)N2C(C(=O)O)=C(COC(N)=O)CSC12)c1ccco1 (configuration not stated)	none (no result: IL1B secr inh, MCF10A rereplic, SW480 rerep)
NS(=O)(=O)c1ccc(NC(=O)Nc2ccccc2)cc1	none (no result: IL1B secr inh)
COc1ccc(-c2cc(NC=O)c3ncc(-c4ccc(OC)c(OC)c4)n3c2)cc1	none (no result: MCF10A rereplic, VP16 counter, RORg inh, SW480 rerep)
O=C(CCN1CCN(C(=O)c2ccccc2)CC1)c1ccc(Br)cc1	MCF10A rereplic 16µM, VP16 counter inconclusive, SW480 rerep inconclusive
NNc1nc2c(-c3ccc(Cl)cc3)nnn2c2ccccc12	MCF10A rereplic 5.8µM, RORg inh inconclusive, SW480 rerep 8.2µM

High-throughput results: PubChem BioAssay, National Center for Advancing Translational Sciences (NCATS)
